The values below come from PubChem BioAssay.

Test [1] has as its system Human papillomavirus type 1a protein E7 (residues 44-93). The experiment in a line: HPV1a E7 fragment binders on microarrays, primary screen, biochemical, small-molecule microarray, residues 44-93, 635 nm fluorescence (AID 1108).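 Further: E7 fragment applied at 1 µg/mL in TBST for 1 h at 4 C; score combines spot fluorescence with its signal to noise ratio.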 The note with it: small-molecule microarray binding, fluorescence 635 nm; higher = more signal.
Test [2] can be described thus: modulators of HCV replicon luciferase signal, primary screen, HCV replication inhibitor project, Huh7 cells, luciferase reporter (AID 1109).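 Further: huh7 hepatoma cells harbouring a luciferase neomycin HCV replicon reporter; luciferase luminescence as measure of HCV replicon replication; test concentration not given here.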 The note with it: 48 h, higher = more signal. In general terms: Replicon systems follow genome replication, usually without infectious particles.
Test [3] addresses Left-right determination factor 2 (Homo sapiens) (UniProt O00292). Nature of the test: LEFTY2 binders on small-molecule microarrays, primary screen, biochemical, small-molecule microarray, 635 nm fluorescence scan (AID 1110). The note with it: LEFTY2 binding, higher = more signal.
Test [4] addresses Calmodulin-1 (Homo sapiens) (UniProt P0DP23). Nature of the test: CALM1 binders on microarrays, EGTA buffer, profiling panel, biochemical, small-molecule microarray, Cy5-labelled CALM1 (AID 1111).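 Further: labelled calmodulin applied in Tris saline Tween buffer holding calcium plus EGTA and DTT.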 The note with it: Cy5-CALM1 binding fluorescence, higher = more signal.
The target is the same in test [5]. Nature of the test: calcium-bound CALM1 binders on microarrays, profiling panel, artefact control for SMM control-protein annotation, biochemical, small-molecule microarray, Cy5-labelled CALM1, plus calcium (AID 1112).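 Further: score merges spot fluorescence with signal to noise from triplicate slides.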 The note with it: Cy5-CALM1 binding fluorescence, higher = more signal.
The nature of test [6]: small-molecule microarray binders of probe aWnt5a, primary screen, biochemical, biotinylated probe, 635/667 nm fluorescence (AID 1113).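 Further: score merges 667 nm fluorescence intensity with signal-to-noise per printed feature.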 The note with it: higher = more signal.
The nature of test [7]: small-molecule microarray binders of probe aShh, primary screen, biochemical, biotinylated probe, 635/667 nm fluorescence (AID 1114).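 Further: probe is biotin-labelled aShh protein from a stem cell growth factor screen; measures binding of labelled protein to compounds printed on the slide; score merges feature fluorescence at 667 nm with signal-to-noise.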 The note with it: higher = more signal.
A short description of test [8]: small-molecule microarray binders of probe aNog, primary screen, biochemical, biotinylated probe, 635/667 nm fluorescence (AID 1115).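 Further: probe is biotinylated aNog protein used at 0.15 µg/mL for 1 h at 4 C; z-score combines 667 nm fluorescence of each spot with its signal to noise.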 The note with it: higher = more signal.
Test [9] addresses Torsin-1A-interacting protein 1 (Homo sapiens) (UniProt Q5JTV8). Nature of the test: LAP1 binders from COS7 cell lysate, primary screen, small-molecule microarray, 635/667 nm fluorescence (AID 1116). The note with it: COS7-hLAP1 lysate binding, 635 nm fluorescence, higher = more signal.
Test [10] addresses Alpha-bungarotoxin (Bungarus multicinctus) (UniProt P60615). The experiment in a line: alpha-bungarotoxin binders on microarray, profiling panel, artefact control for SMM control protein annotation, biochemical, small-molecule microarray, Alexa647 label, 635/667 nm fluorescence (AID 1117). The note with it: alpha-BTX-A647 binding fluorescence, higher = more signal.
The target in another test is Albumin (Bos taurus) (UniProt P02769). Nature of the test: bovine serum albumin binders on microarray, profiling panel, artefact control for SMM control protein annotation, biochemical, small-molecule microarray, Alexa647 label, 635/667 nm fluorescence (AID 1118).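 Further: score merges 667 nm emission intensity and signal-to-noise per printed compound spot.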 The note with it: BSA-A647 binding, fluorescence 635 nm, higher = more signal.
Albumin (Bos taurus), sequence (P02769 whole entry, looked up): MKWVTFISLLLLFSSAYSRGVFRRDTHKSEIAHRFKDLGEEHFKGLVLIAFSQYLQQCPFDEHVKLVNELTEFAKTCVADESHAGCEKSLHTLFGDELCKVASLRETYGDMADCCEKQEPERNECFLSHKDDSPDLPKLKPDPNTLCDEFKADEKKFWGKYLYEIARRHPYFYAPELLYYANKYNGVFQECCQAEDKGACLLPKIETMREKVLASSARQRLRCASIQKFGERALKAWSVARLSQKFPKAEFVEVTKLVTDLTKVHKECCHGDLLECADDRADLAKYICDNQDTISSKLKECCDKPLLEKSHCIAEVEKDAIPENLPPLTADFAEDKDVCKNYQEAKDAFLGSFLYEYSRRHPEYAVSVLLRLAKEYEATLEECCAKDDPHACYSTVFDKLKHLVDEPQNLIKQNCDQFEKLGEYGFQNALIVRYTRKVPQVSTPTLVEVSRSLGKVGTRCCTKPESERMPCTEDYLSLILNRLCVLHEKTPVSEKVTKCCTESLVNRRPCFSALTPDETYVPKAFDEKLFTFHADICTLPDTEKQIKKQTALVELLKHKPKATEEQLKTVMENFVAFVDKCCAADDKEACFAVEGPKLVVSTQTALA
The nature of test [11]: small-molecule microarray binders of probe aXIP, primary screen, biochemical, NeuroSMM set, 635/667 nm fluorescence (AID 1119).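 Further: probe is the protein aXip251-270 applied at 1 µg/mL to compound-printed slides; binding of probe to printed compounds measured as 667 nm fluorescence plus signal to noise.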 The note with it: higher = more signal, called active from +8 up or from −8 down.
The nature of test [12]: small-molecule binders of probe aNOTCH3, primary screen, biochemical, small-molecule microarray, 635/667 nm fluorescence (AID 1120).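 Further: probe is a biotin-tagged antibody raised against NOTCH3 rather than NOTCH3 protein; score merges spot fluorescence near 667 nm with spot signal to noise.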 The note with it: higher = more signal.
A short description of test [13]: small-molecule binders of probe aNOTCH2, primary screen, biochemical, small-molecule microarray, 635/667 nm fluorescence (AID 1121).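 Further: score merges feature fluorescence read at 667 nm with its signal to noise.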 The note with it: higher = more signal.
Test [14] deals with Carbonic anhydrase 2 (Homo sapiens) (UniProt P00918). The experiment in a line: CAII small-molecule binders, profiling panel, biochemical, small-molecule microarray, Alexa647-labelled CAII (AID 1122). The note with it: CAII-A647 binding fluorescence, higher = more signal.
A short description of test [15]: COS7 lysate on small-molecule microarray, probe aHis, 635 nm (AID 1123).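 Further: z-score combines 667nm fluorescence intensity with signal-to-noise per printed compound spot.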 The note with it: COS7 cell lysate, fluorescence, higher = more signal.
Test [16] in a line: compound binding in COS7 lysate, probe aLAP1, primary screen, cell lysate, small-molecule microarray (AID 1124).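 Further: lysate comes from COS7 cells expressing LAP1 and is applied at 0.3 µg/mL; score merges spot fluorescence near 667 nm with signal-to-noise over triplicate slides.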 The note with it: probe aLAP1, fluorescence, higher = more signal.
The subject of a further test is Sam68 (KHDRBS1). The experiment in a line: Sam68 small-molecule binders, primary screen, biochemical, small-molecule microarray, 635 nm fluorescence (AID 1125).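 Further: score merges 667 nm channel intensity with signal to noise over triplicate slides.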 The note with it: small-molecule microarray binding, higher = more signal.
For test [17], the system named is Chordin-like protein 2 (CHRDL2). Nature of the test: CHRDL2 small-molecule binders, primary screen, biochemical, small-molecule microarray, 635 nm fluorescence (AID 1126).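 Further: printed compound slides probed with Chrdl2 protein at 4 µg/mL for 1 h at 4 C; score merges 667 nm emission intensity with signal to noise over three replicate slides.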 The note with it: small-molecule microarray binding, fluorescence 635 nm; higher = more signal.
Test [18] addresses Concanavalin-A (Canavalia ensiformis) (UniProt P02866). The experiment in a line: ConA small-molecule binders, primary screen, artefact control for SMM control protein annotation, biochemical, small-molecule microarray, Alexa647 label, 635 nm (AID 1127).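 Further: z combines 667 nm emission intensity with signal-to-noise across three replicate slides.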 The note with it: ConA-A647 binding fluorescence, higher = more signal.

Structures are written as SMILES. Active and inactive are the calls of the source.

Concanavalin-A (Canavalia ensiformis), sequence (P02866 whole entry, looked up): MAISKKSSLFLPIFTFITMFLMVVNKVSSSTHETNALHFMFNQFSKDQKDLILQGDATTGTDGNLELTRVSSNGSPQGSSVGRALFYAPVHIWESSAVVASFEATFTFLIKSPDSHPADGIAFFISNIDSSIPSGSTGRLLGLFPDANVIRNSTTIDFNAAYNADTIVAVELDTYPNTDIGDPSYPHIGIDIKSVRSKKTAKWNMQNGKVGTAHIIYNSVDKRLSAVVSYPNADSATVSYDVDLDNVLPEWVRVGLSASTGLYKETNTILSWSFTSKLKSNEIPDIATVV
Left-right determination factor 2 (Homo sapiens), sequence (O00292 whole entry, looked up): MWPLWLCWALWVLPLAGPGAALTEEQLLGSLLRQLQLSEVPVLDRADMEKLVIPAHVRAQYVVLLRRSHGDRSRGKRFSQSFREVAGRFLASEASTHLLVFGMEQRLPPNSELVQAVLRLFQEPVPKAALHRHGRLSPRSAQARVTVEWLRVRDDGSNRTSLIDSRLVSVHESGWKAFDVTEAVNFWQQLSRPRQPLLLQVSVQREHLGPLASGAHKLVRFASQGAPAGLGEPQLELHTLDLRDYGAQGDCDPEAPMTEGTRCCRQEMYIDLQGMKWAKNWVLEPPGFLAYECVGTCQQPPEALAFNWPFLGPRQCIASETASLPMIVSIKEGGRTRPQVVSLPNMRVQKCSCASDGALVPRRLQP
Torsin-1A-interacting protein 1 (Homo sapiens), sequence (Q5JTV8 whole entry, looked up): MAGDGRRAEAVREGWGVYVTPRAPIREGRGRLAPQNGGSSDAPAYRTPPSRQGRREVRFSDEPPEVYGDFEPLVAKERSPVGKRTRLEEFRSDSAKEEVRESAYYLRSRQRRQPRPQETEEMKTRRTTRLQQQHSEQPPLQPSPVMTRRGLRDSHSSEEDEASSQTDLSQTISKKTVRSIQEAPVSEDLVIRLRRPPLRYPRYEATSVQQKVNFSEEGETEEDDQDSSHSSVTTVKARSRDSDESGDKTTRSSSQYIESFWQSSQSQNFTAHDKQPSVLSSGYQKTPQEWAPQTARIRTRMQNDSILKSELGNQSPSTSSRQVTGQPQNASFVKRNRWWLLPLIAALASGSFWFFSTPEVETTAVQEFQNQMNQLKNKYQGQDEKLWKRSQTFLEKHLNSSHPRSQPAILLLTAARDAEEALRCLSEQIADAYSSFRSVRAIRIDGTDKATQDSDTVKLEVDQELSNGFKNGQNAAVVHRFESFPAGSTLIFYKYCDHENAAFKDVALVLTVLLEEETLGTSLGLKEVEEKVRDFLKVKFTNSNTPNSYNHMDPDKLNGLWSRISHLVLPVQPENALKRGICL
Alpha-bungarotoxin (Bungarus multicinctus), sequence (P60615 whole entry, looked up): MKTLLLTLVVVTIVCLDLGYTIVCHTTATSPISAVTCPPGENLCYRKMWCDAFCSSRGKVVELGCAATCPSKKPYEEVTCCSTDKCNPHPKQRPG

Take `C=CC1c2cc(O)c(OC)cc2CCN1Cc1cccc(OC(F)(F)F)c1` (stereo not given): the composite z-score is 0.625 in [1]; -0.154 in test [3]; 0.667 in [4]; -0.566 in test [5]; -0.175 in [6]; -0.0146 in [7]. For the same compound, the composite z-score is -0.483 in [8]; 0.828 in test [9]; 0.39 in test [10]; 0.971 in the test with Albumin (Bos taurus); -0.0596 in test [12]; -0.16 in [13]. Further, the composite z-score in [14] was found to be 0.893; in [15], 3.33; in [16] it was 0.754; with Sam68 (KHDRBS1) it was 0.909; in [17] it was 0.44; in test [18] it was 0.462. Also, the z-score in test [2] was -1.79. In test [11], the composite Z-score was 0.625 (inactive).
As to `CN1C(=O)C2C=CC(C(O)c3ccccc3)N(N3CCCCC3)C2C1=O` (stereo not given), the composite z-score in test [1] was 0.876; in test [3], -0.203; in test [4], 0.0777; in [5], -0.102; in test [6], 0.28; in [7], 0.108. The composite z-score is -0.52 in [8]; 0.411 in [9]; 0.464 in [10]; 0.988 with Albumin (Bos taurus); 0.237 in [12]; 0.0521 in [13]. The composite z-score in [14] is 0.846; in test [15] it was 2.37; in test [16], 0.676; in the test with Sam68 (KHDRBS1), 1.02; in [17], -0.409; in [18], 0.872. In test [2], this compound gave a z-score of -0.379. The composite Z-score in test [11] is -0.123 (inactive).
Regarding `CCCCC(O)C1C=CC2C(=O)N(C)C(=O)C2N1N1CCCCC1` (stereo not given), the composite z-score in [1] is 1.34; in [3], 0.462; in test [4] it was 0.0471; in test [5] it was -0.665; in [6], 0.0251; in test [7] it was 0.156. Also, the composite z-score was -0.294 in test [8]; 0.893 in test [9]; 1.16 in [10]; 0.843 with Albumin (Bos taurus); 0.291 in test [12]; 0.0675 in [13]. Moreover, the composite z-score in test [14] is 0.821; in [15], 2.45; in test [16], 0.536; with Sam68 (KHDRBS1), 0.952; in test [17] it was 0.372; in test [18] it was 0.0635. In [2], this compound had a z-score of 0.0634. In addition, the composite Z-score in test [11] is 0.257 (inactive).
With `O=C(O)[C@H](Cc1ccccc1)n1cc(-c2ccccc2)nn1`, the composite z-score in test [1] is 0.52; in test [3] it was 0.506; in test [4], 0.14; in test [5], -0.372; in [6] it was -0.152; in [7], -0.237. The composite z-score in test [8] is 0.297; in [9], 0.635; in test [10], 0.327; in the test with Albumin (Bos taurus), 0.0644; in test [12], -0.0313; in test [13], -0.164. For the same compound, the composite z-score in test [14] is 0.155; in test [15], -0.065; in test [16] it was 0.277; with Sam68 (KHDRBS1) it was 0.187; in test [17] it was 0.238; in [18], 0.362. The z-score in test [2] turned out to be 0.36. Also, in [11], the composite Z-score is 0.52 (inactive).
As for `CCOC(=O)C1=CC[C@@H](c2ccccc2)N(S(=O)(=O)c2ccc(C)cc2)[C@H]1c1ccc(CC)cc1`, the composite z-score in test [1] was 1.4; in [3] it was 0.353; in test [4], 1.21; in test [5], 0.511; in test [6], -0.0384; in test [7], -0.264. The composite z-score in test [8] was 0.733; in test [9], 0.331; in test [10], 0.569; with Albumin (Bos taurus) it was 0.847; in test [12], 0.0749; in [13], -0.0371. Besides, the composite z-score was 0.571 in test [14]; 1.52 in test [15]; 0.662 in test [16]; 1.1 in the test with Sam68 (KHDRBS1); -0.0671 in test [17]; 1.11 in test [18]. In addition, the z-score in [2] is -1.8. Also, in test [11], the composite Z-score is -0.579 (inactive).
For `O=c1cccc(-c2ccccc2Cl)o1`, the composite z-score in [1] is 0.201; in [3], -0.12; in test [4] it was -0.559; in test [5], -0.503; in test [6] it was -0.124; in test [7], 0.0952. The composite z-score in [8] was -0.593; in [9], 0.21; in [10] it was -0.183; in the test with Albumin (Bos taurus) it was 0.18; in [12], -0.177; in [13], -0.199. The composite z-score in [14] was -0.0836; in test [15], -0.011; in test [16], -0.235; in the test on Sam68 (KHDRBS1), 0.102; in [17], 0.0431; in test [18], -0.415. In addition, the z-score in test [2] is -0.143. In addition, the composite Z-score in test [11] is 0.0241 (inactive).
